Reference: ChEMBL document CHEMBL3988442, “University of Dundee, Small-Polar-MMV Screening Library” (2021)
About 900 (1.7%) of roughly 53,000 compounds showed an effect of 50% or more. This excerpt belongs to a sample that is enriched for strong results.

Tested on: Mycobacterium tuberculosis
Experiment: Cornell - Phenotypic assay to identify agents that inhibit growth of Mycobacterium tuberculosis
Format: functional
Design: scale not given: direction of the effect not stated beside the values
Settings: 10 mM as filed; unlikely as a test dose

Row | SMILES | Percent Effect
1 | Cc1ncc(C(=O)N2CC(C(=O)N3CCOCC3)C2)c(C)n1 | -7.514%
2 | COc1ccc(CNC(C)c2ccc(Cl)c(Cl)c2)c(OC)c1OC (stereo unspecified) | 81.35%
3 | O=C(NCc1ccccn1)[C@@]12CCO[C@@H]1CCN(Cc1ccccn1)C2.O=C(O)C(F)(F)F.O=C(O)C(F)(F)F.O=C(O)C(F)(F)F | -14.31%
4 | OC(CN1CCN(CC2CCCCC2)CC1)c1ccccc1 (stereo unspecified) | 2.655%
5 | CCCN(CC(F)(F)F)S(=O)(=O)c1cc(C(N)=O)n(C)c1 | -26.73%
6 | Cc1cccnc1CN(C)C(C(=O)O)c1ccc(-c2ccn[nH]2)cc1 (stereo unspecified) | 83.57%
7 | CCc1ncnc(N2CCOCC2C2CC2)c1F (stereo unspecified) | 0.2478%
8 | COc1cc(Oc2cnc3ccccc3n2)ccc1CN1CCCC1 | 89.59%
9 | CC(O)CN1CC(C)(C)CN(C(=O)CCc2ccccc2)CC1=O (stereo unspecified) | 4.925%
10 | COCC(=O)Nc1nccn1Cc1ccc(Br)cc1 | 26.85%
11 | COC[C@@]12CCO[C@@H]1CCN(C(=O)Cc1ccccc1C)C2 | 7.914%
12 | Cc1cc2ccccc2n1CCC(=O)N1CCCCC1CCO (stereo unspecified) | 105.9%
13 | c1ccc2c(c1)CCN(c1nc(-c3ccncc3)nc3c1CCNC3)C2 | 18.38%
14 | CC(C)c1cc(C(=O)N2CCN(c3ccc(F)c(Cl)c3)CC2)n(C)n1 | 54.92%
15 | Cc1ncncc1C(=O)N1CCCC(Cc2nccs2)C1 (stereo unspecified) | -16.51%
16 | NCc1cnn(-c2ccccc2C(=O)NCc2ccccc2Cl)c1 | -1.327%
17 | CCCc1ccc(N2CCN(Cc3nc4ccccc4n3C)CC2)cc1 | -0.4475%
18 | CC(SCC(=O)N(C)CC(=O)NC1CC1)c1cc(F)ccc1F (stereo unspecified) | -24.27%
19 | CC(C)Cc1cc(NC(=O)c2ccccc2F)n(C)n1 | 11%
20 | CC(C)C1SCC(=O)Nc2c1cnn2C(C)C (stereo unspecified) | 18.65%
21 | O=C(CCC(=O)N1CCC(Oc2ncccc2Br)CC1)c1ccccc1 | 95.35%
22 | COc1ccc(CNC(C)c2cnn(C)c2)cc1OC1CCCC1 (stereo unspecified) | 9.224%
23 | NC(=O)c1cc2c(nc1Oc1ccccc1CN1CCCCC1)CCC2 | 23.43%
24 | Cc1ccc(CN2CC[C@H]3C[C@@H](c4nc(C5CC5)cs4)O[C@@H]3C2)o1 | 40.45%
25 | CNC(=O)c1cn[nH]c1C1CCN(Cc2ccccc2F)C1 (stereo unspecified) | -6.719%
26 | CCc1c(O)nc(SCC(=O)N(CC)CC)n(C(C)CC)c1=O (stereo unspecified) | 4.731%

Row | SMILES | Percent Effect
27 | COCCn1ccc2c(C(=O)Nc3nc4c(s3)CCC4)cccc21 | 15.95%
28 | COc1cc2nc(NCc3ccc(C)nc3)nc(N)c2cc1OC | 50.73%
29 | CCN(CC)S(=O)(=O)N1CCCC1c1nnc2n1CCN(C)CC2 (stereo unspecified) | 42.64%
30 | CN(C)[C@@H]1CN(Cc2ccc(O)cc2)C[C@H]1c1cn(C)c2ccccc12.Cl | -25.68%
31 | CCN1CCCN(S(=O)(=O)c2cnc3onc(C)c3c2)CC1 | 44.95%
32 | CCn1cc(C(=O)NCc2csc(C3CC3)n2)c(C)n1 | 26.12%
33 | CN(CC(=O)N(CCC#N)c1ccccc1)C1CCc2ccccc21 (stereo unspecified) | 6.676%
34 | CN(Cc1nnc(C2CC2)o1)Cc1ccccc1-c1ccccc1 | 24.56%
35 | CN1CCC(N(C)C(=O)c2cnc3c(cnn3C3CCCC3)c2)CC1 | 15.63%
36 | CS(=O)(=O)N1CC[C@]2(O)CCN(CCCC(=O)c3ccccc3)C[C@@H]2C1 | 2.425%
37 | Cc1nccn1C1CCCN(C(=O)c2ccc3c(c2)nc(C)n3C)C1 (stereo unspecified) | -4.275%
38 | Cc1c(-c2cccs2)nn2c(O)c3c(nc12)CN(C(=O)C1CC1)C3 | 54.87%
39 | COCCn1ccc2c(C(=O)NC(C)C)cccc21 | 10.53%
40 | COCC(=O)N1CCCC(c2cc(C(F)F)n3ncnc3n2)C1.Cl (stereo unspecified) | -7.323%
41 | CCN(C)S(=O)(=O)N(CC)Cc1ccc2c(c1)OCO2 | 26.78%
42 | CC1CCN(c2ccc(=O)n(CC(=O)NCCc3ccccc3)n2)CC1 | 45.57%
43 | CC(C)(C)n1cc(NC(=O)C2CN(Cc3ccccc3)CCO2)cn1 (stereo unspecified) | 19.34%
44 | O=C(c1cc(C2CC2)on1)N1CCC(Oc2ncccc2Cl)CC1 | 82.03%
45 | O=C(c1cc(-n2cccn2)ccn1)N(CC(F)(F)F)C1CCCC1 | 17.65%
46 | Cc1cc(=O)[nH]c(-n2nc(-c3cccs3)cc2N)n1 | 98.99%
47 | CCc1ccc(CN2CCN(c3ccc(Cl)nn3)CC2)nc1 | 44.3%
48 | O=C(O)C(F)(F)F.O=C(O)C(F)(F)F.c1ccc(OC[C@]23COC[C@H]2CN(c2ncccn2)C3)nc1 | 24.67%
49 | CC(C)Cn1ccnc1CNC(=O)N1CCCC1CN1CCOCC1 (stereo unspecified) | 7.761%
50 | Cc1ccc(-n2cnnn2)cc1NCC(=O)Nc1cc(F)ccc1F | 11.17%
51 | Cc1cc(-c2cc(F)ccc2C(=O)O)nc(C2CCCN(C)C2)n1 (stereo unspecified) | 0.614%
